Assay results from the supplement of paper PMC8699584.
Values joined by “and” are separate entries in the source; they are usually repeats but may differ in a detail not shown here. Identical values can stand only once. Counter-ions that a name gives are not always drawn. ± gives the standard deviation of the averaged measurements.

Key:
[1] = tested on: Molm13; experiment: cell viability relative to DMSO control (bortezomib = 0%); higher = less growth inhibition; details: 10 nM; 72 h
Procedure, shortened: (§1)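 Acute myeloid leukemia cells, 1000 per well in 50 µL, were incubated for 72 h on 384-well plates with 679 approved and investigational compounds, each at a single 10 nM dose. Viability was read by CellTiter-Glo luminescence. Values were expressed as percentages through per-plate linear regression against DMSO-treated (100%) and positive-control-treated (0%) cells.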

[2] = tested on: Mv4-11; experiment: as above; details: 10 nM; 72 h
Procedure, shortened: as §1

SMILES: CNC(=O)c1ccccc1Nc1nc(Nc2ccc(N3CCOCC3)cc2OC)ncc1Cl
- cell viability [1]: 90.55 ± 0.19%
- cell viability [2]: 109 ± 5.5%

SMILES: CCCCNc1ncc(C(=O)NCc2ccc(-n3ccnc3)cc2)c(NC2CCC(O)CC2)n1 (configuration not stated)
- cell viability [1]: 103 ± 5.1%
- cell viability [2]: 115.2 ± 0.28%

SMILES: CN(C)C(=O)c1ccc(S(=O)(=O)c2ccc(NC(=O)[C@@](C)(O)C(F)(F)F)c(Cl)c2)cc1
- cell viability [1]: 97 ± 12%
- cell viability [2]: 109 ± 7%

SMILES: CN(C)CCN(C)C(=O)c1ccc(NC(=O)Nc2ccc(-c3nc(N4CCOCC4)c4ccn(CC(F)(F)F)c4n3)cc2)cc1
- cell viability [1]: 87.9 ± 21%
- cell viability [2]: 105 ± 3.9%

SMILES: CC1(C)CNc2cc(NC(=O)c3cccnc3NCc3ccncc3)ccc21 [Motesanib Diphosphate (AMG-706)]
- cell viability [1]: 89.2 ± 9.9%
- cell viability [2]: 106 ± 12%

SMILES: C[C@@H]1O[C@@H](OC[C@H]2O[C@@H](Oc3c(-c4ccc(O)c(O)c4)oc4cc(O)cc(O)c4c3=O)[C@H](O)[C@@H](O)[C@@H]2O)[C@H](O)[C@H](O)[C@H]1O [Rutin]
- cell viability [1]: 103 ± 1.5%
- cell viability [2]: 113.3 ± 0.28%

SMILES: C[C@@]1(C(=O)Nc2ccc(F)nc2)CCCN1c1nc(Nc2cc(C3CC3)n[nH]2)c2cccn2n1
- cell viability [1]: 117 ± 2.5%
- cell viability [2]: 127 ± 2.5%

SMILES: COc1cc(Nc2ncc3c(n2)-c2ccc(Cl)cc2C(c2c(F)cccc2OC)=NC3)ccc1C(=O)O [MLN8237(Alisertib)]
- cell viability [1]: 99.5 ± 6.3%
- cell viability [2]: 114 ± 4.2%

SMILES: CC(=O)c1cnc2ccc(-c3cc(Cl)c(O)c(Cl)c3)nc2c1N[C@H]1CC[C@H](CN(C)C)CC1
- cell viability [1]: 95.1 ± 17%
- cell viability [2]: 80.6 ± 6.8%

SMILES: CCCCOc1c(C(=O)c2c(F)cc(C)cc2F)c[nH]c2nncc1-2
- cell viability [1]: 112 ± 1.9%
- cell viability [2]: 107 ± 7%

SMILES: O=C1Cc2c([nH]c3ccc(Br)cc23)-c2ccccc2N1 [Kenpaullone]
- cell viability [1]: 88 ± 2.5%
- cell viability [2]: 111 ± 5.9%

SMILES: COc1cc(OC)c(/C=C/S(=O)(=O)Cc2ccc(OC)c(OP(=O)(O)O)c2)c(OC)c1 [Briciclib]
- cell viability [1]: 114 ± 25%
- cell viability [2]: 106 ± 11%

SMILES: Cc1cc(C)c(/C=C2\C(=O)Nc3ccccc32)[nH]1 [Semaxanib (SU5416)]
- cell viability [1]: 82.4 ± 11%
- cell viability [2]: 98 ± 16%

SMILES: CSc1cccc(Nc2ncc3cc(-c4c(Cl)cccc4Cl)c(=O)n(C)c3n2)c1
- cell viability [1]: 92.8 ± 10%
- cell viability [2]: 101 ± 7.8%

SMILES: O=C(Nc1cccc(Cl)c1)Nc1ncc(CCNc2ncnc3ccsc23)s1 [SNS-314 Mesylate]
- cell viability [1]: 64.7 ± 13%
- cell viability [2]: 84.75 ± 0.26%

SMILES: COc1ccc(Cl)cc1NC(=O)Nc1cc(C)nc2ccccc12
- cell viability [1]: 129 ± 23%
- cell viability [2]: 130 ± 17%

SMILES: O=c1c(-c2ccc(O)cc2)coc2cc(O)cc(O)c12 [Genistein]
- cell viability [1]: 104 ± 4.5%
- cell viability [2]: 122 ± 24%

SMILES: N#C/C(=C\c1ccc(O)c(O)c1)C(=O)NCc1ccccc1 [AG-490 (Tyrphostin B42)]
- cell viability [1]: 103 ± 5.9%
- cell viability [2]: 105 ± 1.8%

SMILES: Cc1[nH]c(/C=C2\C(=O)Nc3ccccc32)c(C)c1CCC(=O)O [TSU-68 (SU6668, Orantinib)]
- cell viability [1]: 93.8 ± 2.3%
- cell viability [2]: 122 ± 14%

SMILES: CN1CCN(c2nc(C3=C(c4c[nH]c5ccccc45)C(=O)NC3=O)c3ccccc3n2)CC1 [Sotrastaurin]
- cell viability [1]: 99 ± 21%
- cell viability [2]: 109 ± 11%

SMILES: Nc1nc(NC2CC2)cc(-c2cccc(Cl)c2Cl)n1
- cell viability [1]: 115 ± 8.1%
- cell viability [2]: 96.9 ± 4.4%

SMILES: Oc1c2ccccc2c2c3c(cccc13)N=N2
- cell viability [1]: 114% and 102%
- cell viability [2]: 103% and 104%

SMILES: CC[C@H](Nc1ncnc2[nH]cnc12)c1nc2cccc(F)c2c(=O)n1-c1ccccc1 [CAL-101 (Idelalisib, GS-1101)]
- cell viability [1]: 93.7 ± 22%
- cell viability [2]: 105 ± 6.2%

SMILES: COc1ccc2c(c1)c(C1=C(c3c[nH]c4ccccc34)C(=O)NC1=O)cn2CCCN(C)C
- cell viability [1]: 85.4 ± 2%
- cell viability [2]: 103 ± 7.6%

SMILES: O=S(=O)(c1cccc2cnccc12)N1CCCNCC1 [Fasudil (HA-1077) hydrochloride]
- cell viability [1]: 91.5 ± 1.8%
- cell viability [2]: 104 ± 5%

SMILES: CC(C)(C)Cn1c(N)nc2ccc(-c3[nH]c(C(C)(C)C)nc3-c3ccc(F)cc3)nc21
- cell viability [1]: 100 ± 12%
- cell viability [2]: 84.9 ± 21%

SMILES: COc1cc(Nc2c(C#N)cnc3cc(OCCCN4CCN(C)CC4)c(OC)cc23)c(Cl)cc1Cl [Bosutinib]
- cell viability [1]: 112 ± 24%
- cell viability [2]: 90.8 ± 17%

SMILES: CCNc1nc(Nc2cc(F)c(C(=O)N3CCOCC3)cc2OC)ncc1C(F)(F)F
- cell viability [1]: 105.79 ± 0.065%
- cell viability [2]: 102.3 ± 0.71%

SMILES: COc1cc2c(cc1OC)-c1[nH]nc(Nc3cccc(F)c3)c1C2
- cell viability [1]: 120 ± 23%
- cell viability [2]: 116 ± 26%

SMILES: CC(C)=CCC[C@](C)(O)[C@H]1CC[C@]2(C)[C@@H]1[C@H](O)C[C@@H]1[C@@]3(C)CC[C@H](O)C(C)(C)[C@@H]3[C@@H](O[C@@H]3O[C@H](CO)[C@@H](O)[C@H](O)[C@H]3O[C@@H]3O[C@@H](C)[C@H](O)[C@@H](O)[C@H]3O)C[C@]12C [Ginsenoside Rg2]
- cell viability [1]: 94.4 ± 23%
- cell viability [2]: 93.6 ± 9.2%

SMILES: COCCN1CCN(Cc2ccc(-c3n[nH]c4c3C(=O)c3c(NC(=O)NN5CCOCC5)cccc3-4)cc2)CC1
- cell viability [1]: 70.99 ± 0.17%
- cell viability [2]: 55.6 ± 8.7%
